The list is not random: actives were taken first. Their share in the collection is about 1.3%.
RAD52 inh – blocks human RAD52 DNA annealing; P43351; recombinant RAD52 DNA annealing, FRET fluorescence; inhibition, % at 18.7 µM; 360,000 compounds, 0.46% hits;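 active = every replicate showing at least 50% inhibition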
Target sequence (P43351 whole entry, looked up): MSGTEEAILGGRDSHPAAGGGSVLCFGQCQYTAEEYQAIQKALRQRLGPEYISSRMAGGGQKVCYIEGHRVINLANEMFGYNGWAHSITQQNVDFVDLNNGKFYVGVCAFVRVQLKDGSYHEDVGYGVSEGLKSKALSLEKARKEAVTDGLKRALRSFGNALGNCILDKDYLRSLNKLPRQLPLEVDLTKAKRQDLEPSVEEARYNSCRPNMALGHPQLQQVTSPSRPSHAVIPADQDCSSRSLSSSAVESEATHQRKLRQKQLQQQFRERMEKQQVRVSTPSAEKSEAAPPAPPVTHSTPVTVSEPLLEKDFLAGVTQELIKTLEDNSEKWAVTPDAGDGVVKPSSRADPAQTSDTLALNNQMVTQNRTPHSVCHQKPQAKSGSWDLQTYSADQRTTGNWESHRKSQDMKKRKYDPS
RAD54 branch – inhibitors of human RAD54 branch migration. RAD54 Holliday junction branch migration, FAM/BHQ fluorescence. 360,000 compounds, 0.14% hits. inhibition, % at 10.4 µM. Q92698;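 active = mean normalized replicate activity at least 40 and at least half of replicates scoring 40 or more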;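 note: 0% = median of neutral control wells and 100% = median of positive control wells; inhibitors cause a drop in the FAM fluorescence signal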
MIN6 prolif-1 – induces beta-cell replication in MIN6 cells | MIN6 cells proliferation, ATPlite luminescence, 48 h; cells starved in 0.2% serum; 100% = growth in 10% serum | proliferation, % at 10 µM | 330,000 compounds, 0.29% hits;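 active = compounds whose signal lies at least 3.5 SD above the mean of all wells on their plate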;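 note: 0% = DMSO-treated cells in low-serum medium and 100% = 10% serum control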
PREPL inhibitor – inhibitors of human prolyl oligopeptidase-like enzyme PREPL | Q4J6C6 | 320,000 compounds, 0.68% hits | inhibition, % at 5.96 µM | recombinant PREPL, fluorescence polarization activity-based probe; in the data active = inhibition above about 43%;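 note: 0% = enzyme with DMSO and 100% = wells lacking enzyme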
FID counter – counter-screen for HCV NS3 helicase inhibitors: DNA intercalator displacement; inhibition, % at 7.9 µM; DNA fluorescent intercalator displacement, fluorescence; 290,000 compounds, 0.17% hits; AID 1845; in the data active = inhibition above about 37%;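 note: 0% = vehicle and 100% = reference compound; higher means more ethidium bromide displaced from hairpin DNA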
UBC13 inh – inhibitors of human UBC13 polyubiquitin chain formation. P61088. TR-FRET. inhibition, % at 20 µM. 330,000 compounds, 0.47% hits. AID 485273; in the data active = inhibition above about 45%, passing the limit was not always enough
Target sequence (P61088 whole entry, looked up): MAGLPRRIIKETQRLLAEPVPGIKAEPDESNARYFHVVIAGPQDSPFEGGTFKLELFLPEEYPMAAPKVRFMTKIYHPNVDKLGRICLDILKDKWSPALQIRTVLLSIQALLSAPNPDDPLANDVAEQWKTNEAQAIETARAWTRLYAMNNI
MIN6 prolif-2 – MIN6 beta-cell replication induction, confirmed. shares compounds with MIN6 prolif-1. MIN6 beta-cell proliferation, ATPlite luminescence, 48 h; cells kept in 0.2% serum; scaled between 0.2% and 10% serum. proliferation increase, % at 50 µM. 920 tested, under 10 active. AID 463095;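 active = proliferation increase above 40% at any of the four tested concentrations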
Starred values were filed as active, the others as inactive; nt = no result given.

SMILES	RAD52 inh	RAD54 branch	MIN6 prolif-1	PREPL inhibitor	FID counter	UBC13 inh	MIN6 prolif-2
CC=Cc1ccc2n(c1=O)C[C@H]1[C@H](CO)[C@@H](C(=O)NCC3CC3)N(C(C)=O)[C@@H]21 (mixture of isomers)	-3	nt	nt	nt	nt	nt	nt
Cc1cnc(C(=O)OCC(=O)Nc2cc(-c3ccccc3)nn2-c2ccccc2)cn1	-1	4	11*	-8	nt	4	0
Cc1ccc(S(=O)(=O)N(C)C[C@H]2OCCCC[C@H](C)Oc3ccc(NC(=O)Nc4c(C)noc4C)cc3C(=O)N([C@H](C)CO)C[C@@H]2C)cc1	-17	5	nt	nt	nt	nt	nt
O=C(OCCCc1cc2ccccc2c(=O)o1)N1CCOCC1	-14	1	7.8*	9	nt	-16	4
CCOC(=O)c1cc2c(=O)n3ccccc3nc2n(Cc2ccco2)c1=NC(=O)c1cccnc1	nt	6	9.5*	22	-18	8	-5
C[C@@H]1CN([C@@H](C)CO)C(=O)Cc2cc(NC(=O)Nc3ccc(C(F)(F)F)cc3)ccc2O[C@H]1CN(C)C(=O)Nc1ccccc1	-17	-2	nt	nt	nt	nt	nt
CCOc1cc(-n2cnnn2)c(OCC)cc1NC(=O)c1cnccn1	nt	6	-4	1	nt	-3	nt
O=C(COc1ccc(F)cc1)c1ccc2c(c1)CCCC2	nt	1	2	10	-7	-1	nt
Cc1onc(-c2ccccc2)c1C(O)c1ccc(F)cc1 (stereo not given)	-6	2	10*	18	-13	5	-2
CCN(CC)c1ccc(Nc2nc(N3CCOCC3)c3ccccc3n2)cc1	nt	16	-6	36	7	7	nt
O=[N+]([O-])c1ccc(N2CCCC2)cc1NC1CC1	-5	-3	11*	9	4	-29	-2
CC(=O)N1[C@H](CO)[C@H]2c3ccccc3N(C(=O)c3ccccc3)C[C@H]21	-8	3	nt	nt	nt	nt	nt
CCOC(=O)c1cnc(-n2nc(C)cc2C)nc1Oc1ccccc1F	-26	19	7.8*	5	-37	5	-6
COc1ccc(NC(=O)N(C)C[C@@H]2OCc3ccccc3-c3c(n(C)c4ccccc34)C(=O)N([C@@H](C)CO)C[C@@H]2C)c(OC)c1	8	5	nt	nt	nt	nt	nt
O=C(Nc1cccc(Cl)c1)Nc1ccnc(-c2cccnc2)n1	-12	nt	11*	-11	-8	30	5
COc1cc2[nH]c(=S)nc(NCC3CCCO3)c2cc1OC (stereo not given)	7	-11	0	20	5	-7	nt
CC(C)CCNc1nc(N)c([N+](=O)[O-])c(NC2CCCCC2)n1	-4	1	8.8*	-1	-2	7	-1
COC(=O)c1nn(-c2ccccc2)c(Sc2ccc(OC)cc2)c1/C=N/O	nt	2	6.5*	-2	-17	0	-4
C=CCN1C(=O)/C(=C2/Sc3ccccc3N2CCCS(=O)(=O)O)SC1=S	nt	-6	6.4*	2	-4	-7	-1
COc1ccc(Nc2cc(Nc3ccc(OC)cc3)ncn2)cc1	-2	-11	-3	-3	-7	-2	nt
COCC(=O)Nc1sc2c(c1C(=O)OC)CCCC2	nt	-2	7.7*	10	-12	8	-6
Nc1ccc(C(=O)OCC(=O)N2c3ccccc3Sc3ccccc32)cc1[N+](=O)[O-]	nt	-13	nt	-6	4	nt	nt
CCOC(=O)C1CCCCN1Cc1ccc(OC)c(OC)c1 (stereo not given)	-3	-5	8.0*	-3	1	5	2
COc1cccc(CN(CC2CCCO2)S(=O)(=O)c2ccc(-n3cnnn3)c(OC)c2)c1 (stereo not given)	-19	nt	9.3*	-1	-6	7	0
Cc1nc(N2CCCCC2)c2sc(=S)n(C)c2n1	-3	-9	8.9*	-2	-4	2	5
SMILES	RAD52 inh	RAD54 branch	MIN6 prolif-1	PREPL inhibitor	FID counter	UBC13 inh	MIN6 prolif-2
CN(C)c1ccc2c(c1)[C@H]1C[C@@H](CC(=O)NCC3CC3)O[C@@H](CO)[C@H]1O2	-79	-28	nt	nt	nt	nt	nt
O=C(c1cc([N+](=O)[O-])ccc1N1CCOCC1)N1CCN(S(=O)(=O)c2ccc(F)cc2)CC1	3	2	11*	6	nt	-6	0
CCC(=O)Nc1ccc2c(c1)C(=O)N(C)[C@H]1CC[C@@H](CC(=O)NCC3CC3)O[C@@H]1CO2	-1	-11	nt	nt	nt	nt	nt
COc1ccc(C(C(=O)NC2CCCC2)N(C(=O)c2snc(C(N)=O)c2N)c2cccc(O)c2)cc1 (stereo not given)	nt	-1	0	5	-26	7	nt
CCOC(=O)c1sc(N)nc1C(C)(C)C	nt	-11	-1	-1	-5	4	nt
CCN1CCN(c2nc(-c3ccccn3)nc3ccccc23)CC1	nt	25	0	9	10	-9	nt
COCCNC(=O)c1ccc(C)cc1C	-4	-11	7.9*	7	4	3	1
O=C(Nc1ccc2c(c1)[C@@H]1C[C@H](CC(=O)N3CCOCC3)O[C@H](CO)[C@@H]1O2)NC1CCCC1	2	6	nt	nt	nt	nt	nt
CCCCNc1ccc(S(N)(=O)=O)cc1[N+](=O)[O-]	nt	nt	6.0*	2	-4	-10	-3
COCC(=O)N(C)C[C@H]1Oc2cc(-c3cncnc3)ccc2S(=O)(=O)N([C@@H](C)CO)C[C@@H]1C	-7	-4	nt	nt	nt	nt	nt
O=C1O[C@@H](c2ccccc2)[C@@H](c2ccccc2)N2[C@@H](c3ccccc3OCCO)[C@]3(C(=O)Nc4ccc(C#CC5=CCCCC5)cc43)[C@@H](C(=O)N3CCN(c4ncccn4)CC3)[C@H]12	-41	-3	nt	nt	nt	nt	nt
CCN(CC)CCOC(=O)c1cccc(OC)c1	nt	3	0	7	5	-1	nt
CCCC(=O)N1CCC2(CC1)CN(Cc1nccs1)[C@@H](CO)c1[nH]c3cc(OC)ccc3c12	-32	nt	nt	nt	nt	nt	nt
Cc1cc(C(=O)OCC(=O)NCCN2C(=O)CSC2=O)ccc1[N+](=O)[O-]	-3	7	9.7*	11	nt	-1	3
COc1ccc(C2=CC(c3ccc(F)cc3)n3nnnc3N2)cc1 (stereo not given)	nt	-7	-4	-67	-6	2	nt
Cc1ccc(CSc2nnc(-c3ccccn3)n2C)cc1	nt	2	7.1*	8	-20	3	-4
CCN(CC)CCP(=O)(c1ccccc1)c1ccccc1	nt	-5	4.6*	1	-1	5	-3
COc1cc(NC(=O)CN(c2ccc(C)cc2)S(=O)(=O)c2c(C)n[nH]c2C)cc(OC)c1	nt	-10	0.0*	1	-16	2	-6
COc1ccc(NC(=O)N(C)C[C@@H]2Oc3ncc(Br)cc3C(=O)N([C@H](C)CO)C[C@@H]2C)cc1	9	-9	nt	nt	nt	nt	nt
Cn1c(=N)n(CC(=O)O)c2ccccc21	nt	-9	5.8*	0	5	0	0
Cc1noc(C)c1S(=O)(=O)N(C)C[C@@H]1OCCCC[C@@H](C)Oc2ccc(NS(=O)(=O)c3ccc(Cl)cc3)cc2C(=O)N([C@@H](C)CO)C[C@@H]1C	-10	6	nt	nt	nt	nt	nt

Assay outcomes deposited in PubChem BioAssay by several laboratories.
